Twelve molecules from PubChem BioAssay can be followed below.

The structures appear in SMILES notation. The list shows a part of the results. Calls of active or inactive are those of the source.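 Rule for the calls, unless noted: active = GFP response above 150% of the DMSO level; inconclusive = fewer than 70 events counted for a yeast strain; inactive = the rest.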

The nature of test [1]: RPL19A-GFP modulators, yeast TOR pathway, confirmation, cell-based, S. cerevisiae, flow cytometry, cherry picks, mother/daughter gates (AID 2270;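 active = GFP response below 50% of the DMSO control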). The settings on record: S. cerevisiae RPL19A-GFP strain, 3 h, at 10 µM, stronger effect = lower value, 100 = same GFP as DMSO wells.
Test [2] can be described thus: LAP4-GFP expression modulators in yeast, confirmation, cell-based, cherry picks, flow cytometry, mother/daughter gates (AID 2271;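 active = GFP response above 150% of the DMSO control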;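 note: ratio of sample to DMSO plate mean so 100% equals DMSO level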). The note with it: S. cerevisiae LAP4-GFP strain, 3 h, at 10 µM, stronger effect = higher value, 100 means same as DMSO control.
Test [3] in a line: modulators of MEP2-GFP levels in yeast, confirmation, S. cerevisiae, flow cytometry GFP, cherry picks (AID 2272;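 active = GFP response above 150% of the DMSO control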;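 note: ratio of well signal to plate DMSO mean so 100% equals DMSO level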). The note with it: S. cerevisiae MEP2-GFP strain, 3 h, at 10 µM, stronger effect = higher value.
A short description of test [4]: modulators of CIT2-GFP expression in yeast, confirmation, S. cerevisiae, GFP fusion, cherry picks, mother/daughter gates (AID 2274). The note with it: S. cerevisiae CIT2-GFP strain, flow cytometry, 3 h, at 10 µM, stronger effect = higher value.
Test [5] can be described thus: AGP1-GFP expression modulators, hit retest, confirmation, cell-based, flow cytometry, S. cerevisiae, cherry picks (AID 2273).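 Note: median GFP channel fluorescence over the whole cell population gate.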 The settings on record: S. cerevisiae AGP1-GFP strain, 3 h, at 10 µM.
Test [6] is described as follows: compound autofluorescence in yeast s288c, dose response, artefact control for yeast TOR pathway GFP screen, s288c strain (AID 2757;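 active = fluorescence span over the dose series, or activity score, above about 33, limit read from the data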;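 note: thousands of bead-calibrated equivalent soluble fluorophore molecules from median cell fluorescence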). The note with it: S. cerevisiae s288c, 520 nm autofluorescence, flow cytometry, 3 h; at 33 µM; stronger effect = higher value; zero means same as solvent-only cells.
Test [7] in a line: inhibitors of CD8+ T cell-vesicle binding, pilot screen, LFA-1/ICAM-1 modulator project, MLPCN validation set, flow cytometry (AID 2523;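 active = response below a set limit, under 55% cells CD8-positive and vesicle-bound, and CD8 cells' 90th-percentile brightness under 279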;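 for vesicle binding response: mean PE anti-B7-1 fluorescence of CD8+ cells relative to row control; 100% = QL9-loaded vesicles with DMSO vehicle in the same plate row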). The settings on record: 2C mouse CD8+ T cells, at 7 µM, stronger effect = lower value; double positive events: measured here: CD8+/vesicle+ event percentage.
Test [8] concerns the target Integrin beta-1 (Homo sapiens) + Integrin alpha-4 (Homo sapiens) (UniProt P13612+P05556). Briefly: inhibition of HUTS-21 binding to VLA-4, pilot screen, VLA-4 allosteric modulator project, U937 cells, HUTS-21 mAb, flow cytometry, validation set (AID 2674;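 active = inhibition above 50%, about 3 SD of the validation set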;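 note: antibody binding induced by the VLA-4 ligand LDV present at three times its Kd; 0% = LDV ligand with antibody and no compound and 100% = antibody without LDV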). The note with it: HUTS-21 LIBS mAb binding, at 6.7 µM, stronger effect = higher value, binding induced by LDV ligand.
Test [9] in a line: superoxide lowering in aged yeast cells, pilot screen, validation compound set (AID 2706;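 active = superoxide response below 65% of plate, a cut near 3 SD across the whole screen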;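 note: yeast exposed to compound for one week at 30 degrees C before staining; 100% = mean of all compound wells on the same plate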). The note with it: S. cerevisiae aging, superoxide DHE fluorescence; at 10 µM, stronger effect = lower value.
Test [10] has as its target Beta-adrenergic receptor kinase 1 (Homo sapiens) (UniProt P25098). Briefly: GRK2 binders displacing RNA aptamer, biochemical, validation, human GRK2, bead flow cytometry (AID 488806;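 active = aptamer binding inhibition above 30%, about 3 SD of noise from non-fluorescent compounds; inactive = inhibition at or below 30%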). The note with it: bead-bound GRK2, FAM-aptamer displacement, at 10 µM, stronger effect = higher value.
Test [11] deals with AP-2 complex subunit beta (Homo sapiens) (UniProt P63010). Briefly: inhibitors of arrestin peptide binding to AP2, pilot screen, biochemical, validation set, GST-AP2 beads, flow cytometry (AID 504541;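 active = inhibition above 54%, about 3 SD of non-fluorescent compounds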;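 note: AP2 carries R879A mutation and is captured from E. coli lysate; bead-bound FITC arrestin peptide fluorescence measuring arrestin peptide binding to AP2; 0% = DMSO wells and 100% = excess unlabeled arrestin peptide control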). The note with it: FITC arrestin peptide, at 10 µM, stronger effect = higher value, AP2 beta2 appendage fragment, R879A mutant.
Chain of AP-2 complex subunit beta (Homo sapiens) (P63010 whole entry, looked up, the tested form may be a part, one chain of several): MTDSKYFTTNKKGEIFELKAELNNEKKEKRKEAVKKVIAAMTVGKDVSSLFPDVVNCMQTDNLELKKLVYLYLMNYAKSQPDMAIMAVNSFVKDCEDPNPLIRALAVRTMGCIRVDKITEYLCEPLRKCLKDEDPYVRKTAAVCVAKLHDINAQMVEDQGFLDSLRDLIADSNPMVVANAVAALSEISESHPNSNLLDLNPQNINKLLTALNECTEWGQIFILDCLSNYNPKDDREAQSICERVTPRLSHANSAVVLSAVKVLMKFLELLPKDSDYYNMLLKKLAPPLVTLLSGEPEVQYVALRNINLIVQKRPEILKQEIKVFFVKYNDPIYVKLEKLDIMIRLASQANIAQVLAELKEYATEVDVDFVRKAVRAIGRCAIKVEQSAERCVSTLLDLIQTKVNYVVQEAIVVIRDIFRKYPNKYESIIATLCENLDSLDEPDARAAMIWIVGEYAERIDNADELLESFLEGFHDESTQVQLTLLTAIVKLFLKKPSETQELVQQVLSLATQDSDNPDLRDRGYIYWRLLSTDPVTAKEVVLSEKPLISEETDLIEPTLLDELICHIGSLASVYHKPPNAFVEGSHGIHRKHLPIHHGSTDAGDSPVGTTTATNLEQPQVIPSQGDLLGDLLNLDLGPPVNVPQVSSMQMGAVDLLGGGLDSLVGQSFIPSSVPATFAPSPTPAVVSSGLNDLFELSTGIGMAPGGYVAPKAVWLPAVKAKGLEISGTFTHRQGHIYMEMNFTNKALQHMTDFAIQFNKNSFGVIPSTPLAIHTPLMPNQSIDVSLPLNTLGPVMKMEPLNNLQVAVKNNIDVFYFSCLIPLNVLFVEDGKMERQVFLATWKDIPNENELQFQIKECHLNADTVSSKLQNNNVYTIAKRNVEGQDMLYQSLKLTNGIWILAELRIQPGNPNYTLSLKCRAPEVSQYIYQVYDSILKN
A short description of test [12]: yeast V-ATPase proton transport modulators, S. cerevisiae, pHLuorin, HTS validation (AID 504600; in the data active = response above about 15%;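 note: plate controls were DMSO for no effect and reference compound for full effect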). The note with it: S. cerevisiae pHLuorin cytosolic pH, at 10 µM, stronger effect = higher value.
The test system of test [13] is anti-desmoglein-3 scFv antibody binding to human DSG3. Briefly: inhibitors of anti-DSG3 scFv binding to DSG3, pilot screen, biochemical, validation compound set, bead-based, flow cytometry (AID 588368;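 active = binding below the plate cutoff, the plate median minus 3 SD, with a reading above zero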;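 note: signal is the median channel fluorescence of bead-bound GFP antibody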). The note with it: Protein G beads, DSG3-Fc, scFv-GFP binding, at 10 µM, stronger effect = lower value.
The nature of test [14]: inhibitors of fungal efflux pumps CDR1, CDR2, MDR1, pilot screen, validation compound set, multiplex, phenotypic (AID 588506;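 active = efflux inhibition above 0.42, the validation set average plus 4 SD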;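 note: Nile Red retained in cells so higher fluorescence means more efflux inhibition; 0 = negative control wells and 1 = enniatin B 25 µM full block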). The note with it: S. cerevisiae pump-expressing triplex, Nile Red efflux flow cytometry; at 10 µM; stronger effect = higher value; the pumps come from Candida albicans.
Test [15] has as its target ATP-binding cassette sub-family B member 6 (Homo sapiens) (UniProt Q9NP58). Briefly: ABCB6 transporter inhibitors, pilot screen, K562-ABCB6 cells, flow cytometry, validation set (AID 588550;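 active = inhibition above the screen-wide mean plus 3 SD, about 51%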;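 note: 0% = DMSO wells and 100% = benzethonium chloride 70 µM positive control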). The note with it: K562-ABCB6 porphyrin accumulation, 1 h, at 10 µM, stronger effect = higher value.
Test [16] can be described thus: promoters of myeloid differentiation in arrested cells, primary screen, cell-based, GFP/MAC1 double positive, flow cytometry, validation set (AID 588685;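 active = differentiation response of at least 50%, scaled between solvent and reference control, from cells with both markers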;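 note: compound exposure lasts four days before antibody staining and flow analysis; 0% = DMSO wells and 100% = 5 µM fulvestrant positive control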). The note with it: ER-HoxA9 marrow cells, stronger effect = higher value, normalized: vehicle 0, fulvestrant 100.
The mark [17] stands for this setting: measured here: daughter cell gate.
Setting [18] is: measured here: mother cell gate.
Setting [19] is: measured here: daughter cell gate response.
Setting [20] is: measured here: mother cell gate response.

Chain of Beta-adrenergic receptor kinase 1 (Homo sapiens) (P25098 whole entry, looked up): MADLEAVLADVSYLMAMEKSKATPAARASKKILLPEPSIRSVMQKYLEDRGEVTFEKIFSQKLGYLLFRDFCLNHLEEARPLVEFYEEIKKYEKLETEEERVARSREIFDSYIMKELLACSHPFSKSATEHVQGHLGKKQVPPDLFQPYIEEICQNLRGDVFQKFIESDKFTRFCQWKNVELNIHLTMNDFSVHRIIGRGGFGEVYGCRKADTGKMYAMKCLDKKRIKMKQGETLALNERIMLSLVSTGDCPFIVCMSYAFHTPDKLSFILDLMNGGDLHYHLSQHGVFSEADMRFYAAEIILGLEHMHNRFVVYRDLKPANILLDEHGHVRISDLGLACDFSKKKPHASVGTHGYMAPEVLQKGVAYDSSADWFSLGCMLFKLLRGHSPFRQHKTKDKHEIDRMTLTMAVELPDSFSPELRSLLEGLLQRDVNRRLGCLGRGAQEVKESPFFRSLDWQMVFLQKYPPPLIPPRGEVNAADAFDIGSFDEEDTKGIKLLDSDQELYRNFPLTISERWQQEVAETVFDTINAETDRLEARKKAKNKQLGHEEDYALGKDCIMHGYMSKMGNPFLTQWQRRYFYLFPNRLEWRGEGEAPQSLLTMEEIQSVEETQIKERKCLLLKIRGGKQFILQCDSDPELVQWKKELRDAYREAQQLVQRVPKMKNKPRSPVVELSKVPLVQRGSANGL
Chain of ATP-binding cassette sub-family B member 6 (Homo sapiens) (Q9NP58 whole entry, looked up): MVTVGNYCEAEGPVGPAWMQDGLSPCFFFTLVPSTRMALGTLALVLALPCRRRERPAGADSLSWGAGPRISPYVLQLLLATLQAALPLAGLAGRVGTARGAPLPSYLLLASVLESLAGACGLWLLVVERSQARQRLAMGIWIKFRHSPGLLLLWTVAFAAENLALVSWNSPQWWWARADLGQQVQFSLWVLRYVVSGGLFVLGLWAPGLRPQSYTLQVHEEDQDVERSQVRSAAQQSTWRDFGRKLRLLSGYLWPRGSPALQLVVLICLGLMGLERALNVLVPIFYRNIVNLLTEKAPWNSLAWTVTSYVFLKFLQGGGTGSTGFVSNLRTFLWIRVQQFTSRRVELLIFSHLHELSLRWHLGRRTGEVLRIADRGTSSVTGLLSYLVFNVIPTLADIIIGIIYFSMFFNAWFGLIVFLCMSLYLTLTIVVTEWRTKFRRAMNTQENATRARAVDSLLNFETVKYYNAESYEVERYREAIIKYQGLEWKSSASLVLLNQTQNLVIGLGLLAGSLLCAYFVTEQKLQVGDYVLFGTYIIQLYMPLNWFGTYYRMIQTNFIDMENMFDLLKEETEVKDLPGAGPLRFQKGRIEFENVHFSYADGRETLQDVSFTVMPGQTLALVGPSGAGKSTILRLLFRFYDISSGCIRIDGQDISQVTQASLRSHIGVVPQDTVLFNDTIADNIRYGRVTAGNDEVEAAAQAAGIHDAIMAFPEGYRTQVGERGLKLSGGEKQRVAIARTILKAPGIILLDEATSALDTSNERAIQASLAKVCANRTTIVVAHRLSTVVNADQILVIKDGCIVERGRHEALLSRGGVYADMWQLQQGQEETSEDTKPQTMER
Chain of Integrin beta-1 (Homo sapiens) + Integrin alpha-4 (Homo sapiens) (P05556 whole entry, looked up): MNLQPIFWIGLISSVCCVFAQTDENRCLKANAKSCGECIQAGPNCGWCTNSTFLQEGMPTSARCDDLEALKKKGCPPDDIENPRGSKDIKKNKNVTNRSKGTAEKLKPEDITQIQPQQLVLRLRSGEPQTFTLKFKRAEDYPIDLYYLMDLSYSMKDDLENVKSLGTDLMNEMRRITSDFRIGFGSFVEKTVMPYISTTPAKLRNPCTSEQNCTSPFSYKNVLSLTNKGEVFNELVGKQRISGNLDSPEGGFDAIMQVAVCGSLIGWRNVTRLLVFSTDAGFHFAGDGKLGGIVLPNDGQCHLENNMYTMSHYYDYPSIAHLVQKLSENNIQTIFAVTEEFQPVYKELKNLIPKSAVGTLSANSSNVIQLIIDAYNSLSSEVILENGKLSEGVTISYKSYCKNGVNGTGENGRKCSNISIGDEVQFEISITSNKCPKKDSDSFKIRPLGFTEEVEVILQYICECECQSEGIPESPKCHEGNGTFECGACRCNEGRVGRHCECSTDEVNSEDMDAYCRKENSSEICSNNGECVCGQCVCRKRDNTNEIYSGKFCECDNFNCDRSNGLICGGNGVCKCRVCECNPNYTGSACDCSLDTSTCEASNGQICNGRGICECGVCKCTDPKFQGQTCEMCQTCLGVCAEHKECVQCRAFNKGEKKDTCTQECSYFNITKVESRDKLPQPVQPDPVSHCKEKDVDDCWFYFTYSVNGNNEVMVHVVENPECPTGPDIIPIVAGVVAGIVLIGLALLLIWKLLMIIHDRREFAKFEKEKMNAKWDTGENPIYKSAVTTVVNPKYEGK
Chain of Integrin beta-1 (Homo sapiens) + Integrin alpha-4 (Homo sapiens) (P13612 whole entry, looked up): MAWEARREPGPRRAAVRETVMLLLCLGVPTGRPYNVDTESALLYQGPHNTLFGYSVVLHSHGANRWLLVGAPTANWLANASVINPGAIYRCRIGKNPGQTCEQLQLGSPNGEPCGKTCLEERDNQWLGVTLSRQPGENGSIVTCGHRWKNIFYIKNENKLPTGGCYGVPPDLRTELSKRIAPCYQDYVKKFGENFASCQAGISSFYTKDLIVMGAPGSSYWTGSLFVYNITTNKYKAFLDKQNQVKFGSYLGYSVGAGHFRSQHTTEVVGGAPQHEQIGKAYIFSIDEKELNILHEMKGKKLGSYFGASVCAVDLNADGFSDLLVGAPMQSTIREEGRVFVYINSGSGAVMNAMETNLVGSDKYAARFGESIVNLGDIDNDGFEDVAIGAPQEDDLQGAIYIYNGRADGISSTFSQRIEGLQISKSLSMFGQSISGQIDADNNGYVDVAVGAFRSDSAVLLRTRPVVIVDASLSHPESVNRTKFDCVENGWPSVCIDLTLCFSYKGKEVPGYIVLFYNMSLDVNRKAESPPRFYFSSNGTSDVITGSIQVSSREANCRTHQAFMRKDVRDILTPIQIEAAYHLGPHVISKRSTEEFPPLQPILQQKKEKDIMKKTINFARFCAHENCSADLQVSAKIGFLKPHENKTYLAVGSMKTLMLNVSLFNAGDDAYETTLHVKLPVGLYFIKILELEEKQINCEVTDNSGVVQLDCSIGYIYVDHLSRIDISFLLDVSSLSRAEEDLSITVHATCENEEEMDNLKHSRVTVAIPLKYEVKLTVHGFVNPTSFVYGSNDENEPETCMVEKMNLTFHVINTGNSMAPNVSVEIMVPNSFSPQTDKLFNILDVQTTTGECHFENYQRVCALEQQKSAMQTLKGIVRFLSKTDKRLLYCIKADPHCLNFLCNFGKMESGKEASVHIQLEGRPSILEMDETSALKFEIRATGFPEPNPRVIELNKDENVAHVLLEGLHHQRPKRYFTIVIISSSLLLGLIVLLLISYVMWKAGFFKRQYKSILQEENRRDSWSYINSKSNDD

As for `Cc1[nH]c(-c2ccccn2)nc(=S)c1Cl`, the GFP response vs DMSO in [1] is 106% (inactive); in [1] (setting [17]), 98.1%; in test [1] (setting [18]), 95.8%; in [3], 118% (inactive). In addition, the GFP response relative to DMSO is 303% (active) in [2], 215% in test [2] (setting [19]) and 266% in test [2] (setting [20]). The results for the GFP response, % of DMSO in test [4], in test [4] (setting [17]) and in test [4] (setting [18]) were 107% (inactive), 115% and 91.5%, respectively.
Take `CCn1c(/C=C/c2ccc([N+](=O)[O-])o2)nc2ccccc2c1=O`: the GFP response vs DMSO is 144% (inactive) in test [1], 143% in [1] (setting [17]), 135% in [1] (setting [18]) and 418% (active) in test [3]. Also, the values for the GFP response relative to DMSO in test [2], in test [2] (setting [19]) and in test [2] (setting [20]) were 347% (active), 336% and 334%, respectively. The GFP response, % of DMSO in [5] is 131% (inactive); in test [4], 278% (active); in [4] (setting [17]), 289%; in test [4] (setting [18]), 251%. In test [6], the fluorescence change (kMESF span) is 108 (active).
Consider `O=C(c1ccc2c(c1)OCO2)N1CCN(c2ccccc2)CC1`, for which the GFP response vs DMSO in test [1] is 98.2% (inactive); in test [1] (setting [17]), 97.1%; in [1] (setting [18]) it was 94%; in test [3], 98.3% (inactive). Besides, the GFP response relative to DMSO is 96.7% (inactive) in test [2] and 104% in test [2] (setting [19]). In addition, the GFP response, % of DMSO in test [5] was 98% (inactive); in test [4] it was 99.7% (inactive).
As for `CCCCCCNC(=O)c1c(O)c2cccc3c2n(c1=O)CCC3`, the GFP response vs DMSO in test [1] was 100% (inactive); in [1] (setting [17]) it was 101%; in test [1] (setting [18]), 100%; in [3], 107% (inactive). Besides, the GFP response relative to DMSO is 97.9% (inactive) in [2], 97.6% in test [2] (setting [19]) and 95.1% in [2] (setting [20]). In addition, the GFP response, % of DMSO is 96.8% (inactive) in [5], 96.9% (inactive) in test [4], 97.2% in test [4] (setting [17]) and 96.1% in test [4] (setting [18]).
As for `COc1ccc(C(=O)NC(=S)NNC(=O)CCc2ccccc2)cc1`, the GFP response vs DMSO in [1] is 106% (inactive); in [1] (setting [17]), 104%; in [1] (setting [18]), 106%; in test [3], 116% (inactive). Moreover, the figures for the GFP response relative to DMSO in test [2], in test [2] (setting [19]) and in [2] (setting [20]) were 188% (active), 173% and 189%, respectively. The GFP response, % of DMSO in test [5] is 87.7% (inactive); in test [4], 101% (inactive); in test [4] (setting [17]), 104%; in test [4] (setting [18]), 93.3%. The fluorescence change (kMESF span) in test [6] was 0.3 (inactive).
For `Oc1c(N=Nc2ccccn2)ccc2ccccc12`, the GFP response vs DMSO is 94.8% (inactive) in [1], 83.8% in test [1] (setting [17]), 87.3% in test [1] (setting [18]) and 104% (inactive) in [3]. Besides, the figures for the GFP response relative to DMSO in test [2] and in test [2] (setting [20]) were 95.3% (inactive) and 66%, respectively. For the same molecule, the GFP response, % of DMSO in test [5] is 84.7% (inactive); in test [4] it was 93.5% (inactive); in test [4] (setting [17]), 94.6%; in test [4] (setting [18]), 81.6%.
On to `CCCCC(=O)O[C@]1(C(=O)CO)CC[C@H]2[C@@H]3CCC4=CC(=O)CC[C@]4(C)[C@H]3[C@@H](O)C[C@@]21C`, for which the GFP response vs DMSO in [1] is 96.8% (inactive); in [1] (setting [17]) it was 96.4%; in test [1] (setting [18]), 99%; in test [3], 105% (inactive). The GFP response relative to DMSO is 101% (inactive) in test [2], 101% in [2] (setting [19]) and 99.3% in [2] (setting [20]). The GFP response, % of DMSO was 99.3% (inactive) in [5], 101% (inactive) in test [4], 101% in test [4] (setting [17]) and 101% in [4] (setting [18]). The double positive events in [7] worked out at 62.4%. Besides, the vesicle binding response in test [7] was 271% (inactive). For the same molecule, the inhibition in test [8] is 4.42% (inactive); in [11], -7.47% (inactive); in test [15], 9% (inactive). Further, the superoxide response (% of plate) in [9] was 83.1% (inactive). For the same molecule, in test [10], the aptamer binding inhibition was 2% (inactive). In addition, the response in test [12] was -1.11% (inactive). The binding (% of control) in test [13] was 101% (inactive). The efflux inhibition (fraction of control) in test [14] was 0.1 (inactive). Moreover, in test [16], the differentiation response is -6.66% (inactive).
`O=c1[nH]c(-c2ccccn2)nc(C(F)(F)F)c1Br`: the GFP response vs DMSO in test [1] was 110% (inactive); in test [1] (setting [17]), 102%; in test [1] (setting [18]), 101%; in [3], 118% (inactive). In addition, the GFP response relative to DMSO in test [2] was 247% (active); in [2] (setting [20]), 219%. Further, the GFP response, % of DMSO in test [5] is 91.2% (inactive); in test [4] it was 112% (inactive); in test [4] (setting [17]), 106%; in test [4] (setting [18]), 103%.
On to `O=C(/C=C/Sc1ncn[nH]1)c1ccc(Cl)cc1`, for which the GFP response vs DMSO was 106% (inactive) in [1], 106% in [1] (setting [17]), 99.8% in test [1] (setting [18]) and 114% (inactive) in test [3]. Besides, the GFP response relative to DMSO is 213% (active) in [2], 198% in test [2] (setting [19]) and 214% in test [2] (setting [20]). Moreover, the GFP response, % of DMSO in test [5] is 89.5% (inactive); in [4], 110% (inactive); in test [4] (setting [17]) it was 108%; in test [4] (setting [18]), 104%. The fluorescence change (kMESF span) in test [6] is 2.12 (inactive).
On to `O=C1Oc2ccccc2C(=O)/C1=C/c1ccccc1O`, for which the GFP response vs DMSO in test [1] is 91.3% (inactive); in test [1] (setting [17]), 89.3%; in [1] (setting [18]), 80.2%; in test [3], 105% (inactive). Besides, the GFP response relative to DMSO in test [2] is 394% (active); in test [2] (setting [19]), 246%; in test [2] (setting [20]), 373%. In addition, the GFP response, % of DMSO in [5] was 91% (inactive); in test [4], 79.8% (inactive); in test [4] (setting [17]), 91.7%; in [4] (setting [18]), 67.7%. Also, the fluorescence change (kMESF span) in test [6] is 0.71 (inactive).
Turning to `Cc1ccc(CS(=O)(=O)c2ncc(Cl)c(C(=O)Nc3nnc(C(C)C)s3)n2)cc1`, the GFP response vs DMSO was 96.2% (inactive) in [1], 96.1% in test [1] (setting [17]), 94% in test [1] (setting [18]) and 103% (inactive) in test [3]. Moreover, the GFP response relative to DMSO in test [2] is 108% (inactive); in test [2] (setting [20]) it was 99.5%. The GFP response, % of DMSO in test [5] is 100% (inactive); in test [4], 101% (inactive); in test [4] (setting [17]), 94%; in [4] (setting [18]), 100%.
Turning to `COc1ccccc1CNc1nc(S(=O)(=O)c2ccccc2)c(Cl)s1`, the GFP response vs DMSO was 97.3% (inactive) in test [1], 97.8% in test [1] (setting [17]), 96.5% in test [1] (setting [18]) and 95.2% (inactive) in [3]. The GFP response relative to DMSO is 108% (inactive) in [2], 104% in test [2] (setting [19]) and 109% in [2] (setting [20]). Further, the GFP response, % of DMSO in test [5] is 105% (inactive); in test [4] it was 97.2% (inactive); in test [4] (setting [17]), 97.6%; in [4] (setting [18]), 97.1%.
